Screen size: about 5,500 compounds; about 2,000 (36%) were called active. About 18% were inconclusive and are not listed. Cut-off read from the data, not from the text of the source: active = normalized growth mostly below about 0.91 (no sharp cut-off); inconclusive = no clear call, values can overlap the other calls; inactive = mostly above about 0.92. Some of the results follow.
Experiment: chemical genetic growth profiling, strain panel (AID 1159580);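 note: tested at 20 µM; growth read once vehicle control cultures reached saturation at 30 °C; 1 = growth at the plate median or of vehicle wells; lower values mean less growth of the strain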
Conditions: S. cerevisiae deletion strains, growth OD
[1] = locus YMR307W, strain GAS1, hits give low values
[2] = locus YNL322C, strain KRE1, hits give low values

Measured: normalized growth

NC(N)=NCc1cccc(I)c1
inactive: locus YAL040C, strain CLN3, hits give low values 0.995 | locus YCL061C, strain MRC1 (second series), hits give low values 0.991 | locus YDR150W, strain NUM1, hits give low values 1.01 | locus YDR363W, strain ESC2, hits give low values 1 | locus YER002W, strain NOP16, hits give low values 1 | [1] 0.997 | locus YNL128W, strain TEP1, hits give low values 1.02 | locus YNL175C, strain NOP13, hits give low values 1.01 | locus YNL197C, strain WHI3, hits give low values 0.987 | locus YNL224C, strain SQS1, hits give low values 1.01 | [2] 0.982 | locus YOR083W, strain WHI5 (second series), hits give low values 0.99 | locus YPL055C, strain LGE1, hits give low values 1.02

C=C(C)C1Cc2c(ccc(C(=O)O)c2O)O1 (stereo not drawn)
active: locus YDL185W, strain tfp1, hits give low values 0.86 | locus YIL125W, strain kgd1, hits give low values 0.91 | locus YKL009W, strain mrt4, hits give low values 0.865 | locus YKL068W, hits give low values 0.91 | locus YNL271C, strain bni1, hits give low values 0.9 | locus YNL298W, strain CLA4, hits give low values 0.795
inactive: locus YBR021W, strain FUR4, hits give low values 0.931 | locus YBR229C, strain ROT2, hits give low values 0.984 | locus YCL029C, strain bik1, hits give low values 0.979 | locus YDL035C, strain GPR1, hits give low values 1.03 | locus YDL074C, strain BRE1, hits give low values 1.02 | locus YDL101C, strain DUN1, hits give low values 1.02 | locus YDL134C, strain PPH21, hits give low values 1.03 | locus YDL192W, strain arf1, hits give low values 0.965 | locus YDR101C, strain arx1, hits give low values 0.954 | locus YDR162C, strain NBP2, hits give low values 1.03 | locus YDR318W, strain mcm21, hits give low values 0.963 | locus YDR388W, hits give low values 0.953 | locus YDR502C, strain sam2, hits give low values 0.979 | locus YEL061C, strain CIN8, hits give low values 0.991 | locus YER110C, hits give low values 0.944 | locus YER155C, strain BEM2, hits give low values 0.946 | locus YER167W, strain BCK2, hits give low values 1 | locus YGL078C, strain dbp3, hits give low values 0.932 | locus YGL086W, strain mad1, hits give low values 0.982 | locus YGL248W, strain PDE1, hits give low values 1 | locus YGR135W, strain pre9, hits give low values 0.969 | locus YGR252W, strain gcn5, hits give low values 0.871 | locus YHR030C, strain SLT2, hits give low values 0.982 | locus YHR079C, strain IRE1 (second series), hits give low values 0.948 | locus YHR094C, strain hxt1, hits give low values 0.944 | locus YHR129C, strain ARP1, hits give low values 0.993 | locus YHR200W, strain rpn10, hits give low values 0.958 | locus YIL066C, strain RNR3, hits give low values 1.03 | locus YIL073C, strain SPO22, hits give low values 1.05 | locus YIR030C, strain dcg1, hits give low values 0.957 | locus YJL095W, strain BCK1, hits give low values 1.04 | locus YJL134W, strain LCB3, hits give low values 0.979 | locus YJL168C, strain set2, hits give low values 0.946 | locus YJL187C, strain SWE1 (second series), hits give low values 1.02 | locus YJR043C, strain POL32, hits give low values 1.02 | locus YJR075W, strain HOC1, hits give low values 1.01 | locus YKL085W, strain MDH1 (second series), hits give low values 0.931 | locus YKL085W, strain MDH1, hits give low values 0.931 | locus YKL190W, strain CNB1, hits give low values 0.998 | locus YKR001C, strain vps1, hits give low values 0.901 | locus YLR039C, strain RIC1, hits give low values 1.07 | locus YLR058C, strain SHM2, hits give low values 1 | locus YLR102C, strain apc9, hits give low values 0.942 | locus YLR262C, strain YPT6, hits give low values 1.08 | locus YLR268W, strain sec22, hits give low values 0.99 | locus YLR330W, strain CHS5, hits give low values 0.976 | locus YLR342W, strain FKS1 (second series), hits give low values 0.998 | locus YLR371W, strain rom2, hits give low values 0.957 | locus YLR418C, strain cdc73, hits give low values 0.957 | locus YML016C, strain PPZ1, hits give low values 0.987 | locus YML032C, strain rad52, hits give low values 0.988 | locus YML124C, strain tub3, hits give low values 0.957 | locus YMR078C, strain ctf18, hits give low values 0.923 | locus YMR223W, strain ubp8, hits give low values 0.98 | [1] 0.972 | locus YNL067W, strain RPL9B, hits give low values 1.01 | locus YNL233W, strain BNI4, hits give low values 1.01 | locus YNL250W, strain rad50, hits give low values 0.911 | locus YNL307C, strain MCK1, hits give low values 0.95 | [2] 0.993 | locus YNR052C, strain pop2, hits give low values 0.971 | locus YOL012C, strain htz1 1.06 | locus YOL147C, strain pex11, hits give low values 0.955 | locus YOR061W, strain CKA2, hits give low values 0.995 | locus YOR069W, strain VPS5, hits give low values 0.99 | locus YOR136W, strain idh2, hits give low values 0.985 | locus YOR144C, strain elg1, hits give low values 0.948 | locus YOR184W, strain ser1, hits give low values 0.989 | locus YOR316C, strain cot1, hits give low values 0.939 | locus YPR119W, strain clb2, hits give low values 0.943 | locus YPR141C, strain kar3, hits give low values 0.918 | locus YPR163C, strain tif3, hits give low values 0.968 | locus YPR167C, strain met16, hits give low values 0.963 | strain wtn01, hits give low values 0.972

From PubChem BioAssay AID1159580 (chemical genetic matrix, 2015)
